A selection: hits, their analogues and other compounds. The true share with any hit is near 4.3%.
rCAG binder = binders of r(CAG) RNA repeats, primary screen, biochemical, fluorescence. r(CAG) RNA repeat, TO-PRO-1 dye displacement fluorescence. inhibition, % at 3 µM. 370,000 tested, 1.3% active;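 active means inhibition above the plate cutoff, the mean of all test compounds on that plate plus 3 SD, cut at about 35% in these data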;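 further: 0% = DMSO alone and 100% = 100 µM mitoxantrone as full dye displacement; higher means more dye released from RNA so lower well fluorescence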
NadD block = inhibitors of S. aureus NadD, primary screen, biochemical, colorimetric, uHTS | purified NadD enzyme, colorimetric absorbance read-out | 360,000 tested, 0.78% active | inhibition, % at 20 µM | Nicotinate-nucleotide adenylyltransferase NadD (Staphylococcus aureus N315); in the data active means inhibition above about 26%
NR3A LBD binder = binders of NR3A ligand-binding domain, primary screen, biophysical, differential scanning fluorimetry, uHTS; Glutamate receptor ionotropic, NMDA 3A (GRIN3A) ligand-binding domain; NR3A LBD differential scanning fluorimetry, Tm shift; 0% = protein alone, 100% = glycine-bound protein; Tm shift relative to glycine control, % at 25 µM; 340,000 tested, 2.5% active;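 active means melting temperature shift of at least 10% of the positive control shift, at one fixed dose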
FAS-TE inh = FAS thioesterase domain inhibitors, primary screen, biochemical, fluorescence intensity, uHTS; 360,000 tested, 0.67% active; AID 602261, 2012; recombinant FAS-TE, OMFH fluorogenic substrate, fluorescence endpoint; inhibition, % at 15 µM; Fatty acid synthase (Homo sapiens), P49327;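 active means compounds whose normalised, plate-corrected inhibition of enzyme fluorescence in the single-dose primary screen is 50% or more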;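 further: 0% = DMSO with enzyme and 100% = substrate without enzyme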
Target sequence (P49327 whole entry, looked up, the tested form may be a part): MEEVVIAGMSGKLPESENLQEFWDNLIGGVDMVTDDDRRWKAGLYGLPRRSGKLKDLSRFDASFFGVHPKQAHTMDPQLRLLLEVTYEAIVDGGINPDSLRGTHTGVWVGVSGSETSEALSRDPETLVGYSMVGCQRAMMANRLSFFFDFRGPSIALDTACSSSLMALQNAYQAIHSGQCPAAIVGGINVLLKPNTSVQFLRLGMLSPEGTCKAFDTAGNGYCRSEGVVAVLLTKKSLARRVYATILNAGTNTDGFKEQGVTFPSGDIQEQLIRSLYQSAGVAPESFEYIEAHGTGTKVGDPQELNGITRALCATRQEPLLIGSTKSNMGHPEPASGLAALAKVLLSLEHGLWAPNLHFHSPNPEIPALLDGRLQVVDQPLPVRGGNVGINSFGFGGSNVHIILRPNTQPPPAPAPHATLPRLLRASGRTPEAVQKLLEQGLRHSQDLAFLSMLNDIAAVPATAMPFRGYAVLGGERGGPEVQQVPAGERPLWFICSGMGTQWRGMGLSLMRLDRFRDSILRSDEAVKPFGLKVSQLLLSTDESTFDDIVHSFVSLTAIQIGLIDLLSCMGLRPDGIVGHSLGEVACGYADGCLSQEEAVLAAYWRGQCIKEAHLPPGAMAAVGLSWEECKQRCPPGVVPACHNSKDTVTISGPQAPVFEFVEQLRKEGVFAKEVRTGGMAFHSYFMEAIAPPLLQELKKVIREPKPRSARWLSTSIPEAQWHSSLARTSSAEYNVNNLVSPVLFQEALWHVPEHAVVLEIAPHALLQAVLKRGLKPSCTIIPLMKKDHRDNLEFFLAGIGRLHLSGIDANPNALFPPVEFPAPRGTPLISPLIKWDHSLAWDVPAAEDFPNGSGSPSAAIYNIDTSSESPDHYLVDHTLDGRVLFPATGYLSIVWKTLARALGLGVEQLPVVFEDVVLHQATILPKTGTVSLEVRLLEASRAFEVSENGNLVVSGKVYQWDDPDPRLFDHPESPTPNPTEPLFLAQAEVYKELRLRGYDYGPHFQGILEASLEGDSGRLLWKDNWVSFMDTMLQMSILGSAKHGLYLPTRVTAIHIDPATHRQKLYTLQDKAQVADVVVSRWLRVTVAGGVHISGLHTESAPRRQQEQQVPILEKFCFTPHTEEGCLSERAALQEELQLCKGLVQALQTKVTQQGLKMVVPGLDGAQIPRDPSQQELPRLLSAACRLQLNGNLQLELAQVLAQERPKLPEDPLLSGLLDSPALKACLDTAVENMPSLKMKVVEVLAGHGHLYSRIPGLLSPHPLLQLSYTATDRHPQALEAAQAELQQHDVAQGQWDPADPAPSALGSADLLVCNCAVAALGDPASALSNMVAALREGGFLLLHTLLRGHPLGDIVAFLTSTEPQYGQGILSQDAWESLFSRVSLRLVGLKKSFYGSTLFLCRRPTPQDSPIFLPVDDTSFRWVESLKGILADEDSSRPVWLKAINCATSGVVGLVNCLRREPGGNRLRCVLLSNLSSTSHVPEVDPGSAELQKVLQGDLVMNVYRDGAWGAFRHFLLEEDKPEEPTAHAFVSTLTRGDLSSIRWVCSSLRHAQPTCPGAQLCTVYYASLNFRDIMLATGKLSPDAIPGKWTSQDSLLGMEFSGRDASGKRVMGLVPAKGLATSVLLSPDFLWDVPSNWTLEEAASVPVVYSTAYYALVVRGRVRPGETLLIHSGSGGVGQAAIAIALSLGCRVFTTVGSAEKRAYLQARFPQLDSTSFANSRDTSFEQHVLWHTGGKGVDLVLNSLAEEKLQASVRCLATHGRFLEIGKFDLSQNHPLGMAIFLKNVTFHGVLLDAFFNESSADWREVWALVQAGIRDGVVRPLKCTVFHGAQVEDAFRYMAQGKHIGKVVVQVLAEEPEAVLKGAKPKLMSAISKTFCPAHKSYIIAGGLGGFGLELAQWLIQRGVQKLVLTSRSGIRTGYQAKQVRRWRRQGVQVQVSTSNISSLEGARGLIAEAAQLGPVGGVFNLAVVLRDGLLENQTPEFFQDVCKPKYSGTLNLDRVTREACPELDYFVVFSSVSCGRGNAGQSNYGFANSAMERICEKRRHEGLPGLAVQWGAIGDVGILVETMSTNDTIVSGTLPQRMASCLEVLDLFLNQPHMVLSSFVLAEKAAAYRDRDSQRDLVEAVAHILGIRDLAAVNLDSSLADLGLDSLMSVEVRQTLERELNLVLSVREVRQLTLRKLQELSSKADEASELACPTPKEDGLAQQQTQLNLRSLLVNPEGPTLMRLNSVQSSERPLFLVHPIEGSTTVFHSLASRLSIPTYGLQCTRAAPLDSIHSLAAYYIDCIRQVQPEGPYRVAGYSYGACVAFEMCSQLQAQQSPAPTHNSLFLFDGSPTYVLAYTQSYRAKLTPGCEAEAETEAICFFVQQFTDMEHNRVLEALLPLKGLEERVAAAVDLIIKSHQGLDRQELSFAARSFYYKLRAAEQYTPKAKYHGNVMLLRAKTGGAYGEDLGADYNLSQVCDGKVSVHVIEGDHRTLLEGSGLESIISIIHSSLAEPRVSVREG
An asterisk follows results filed as active; . = not tested or not shown.

SMILES	rCAG binder	NadD block	NR3A LBD binder	FAS-TE inh
CC12C=CC(C)(C3C(=O)NC(=O)C31)C1C3C(=O)NC(=O)C3C12 (centres undefined)	3	.	.	.
CCn1c(CNC(=O)c2ccc3c(c2)OCO3)nnc1SCC(=O)Nc1cc(C)ccc1OC	-3	0	10*	-4
CCCCCCn1c(N2CCN(c3cccc(Cl)c3)CC2)nc2c1c(=O)[nH]c(=O)n2C	2	-3	14*	32
CN(c1ccccc1)S(=O)(=O)c1cccc(C(=O)OCC(=O)NCc2ccc3c(c2)OCO3)c1	1	-2	13*	21
CNS(=O)(=O)c1ccc(C)c(S(=O)(=O)NC)c1	-1	4	-1	-10
COc1ccc(-c2nnc(Nc3nc4c(OC)cccc4s3)o2)c(OC)c1	51*	3	-6	9
O=C(C1CCCN1S(=O)(=O)c1ccc(Cl)c(Cl)c1)N1CCOCC1 (centres undefined)	-2	4	10*	-4
Cc1nc2c(C)cccc2cc1C(=O)N/N=C/c1ccc(C(=O)O)cc1	4	8	0	-1
COc1ccc(CNCCS(=O)(=O)NN2CCOCC2)cc1	3	-1	17*	-12
CCc1ccc2c(c1)/C(=C/C(=O)c1cccs1)C(=O)N2	21	4	-30	-1
S=C(NCc1ccccc1)Nc1ccc(Oc2ccccc2)cc1	1	-3	12*	25
O=C(NCCOc1ccccc1F)c1cc([N+](=O)[O-])ccc1N1CCOCC1	-4	-1	1	34
Cc1ccc(NC(=O)COc2ccc3c(c2)CCC3)nc1	-1	4	-1	5
CCOc1ccccc1C(=O)N1CCC(Oc2cccnc2)CC1	3	.	.	.
Cc1n[nH]c(=S)n1/N=C/c1ccccc1OCc1ccc(Cl)cc1Cl	4	11	16*	-6
COC(=O)[C@]12C[C@H](CC(=O)NCCC(C)C)C(=O)N(Cc3ccco3)C1=C[C@H](C(C)(C)C)O[C@@H]2C	1	.	.	.
CCOc1cc(/C=N/NC(=O)c2nn(C)cc2Br)ccc1OCc1ccccc1	-4	7	10*	8
COc1cc(/C=N/NC(=O)c2cc(-c3cccc(Br)c3)nc3ccccc23)cc(OC)c1O	13	18	13*	6
COC1=C[C@H](C(=O)NC2CCN(Cc3ccccc3)CC2)[C@@]2(C)Cc3ccccc3[C@H]2CC1=O	-1	.	.	.
CCCc1cn(-c2ccc3c(c2)[C@]2(CC(=O)N(C)C2c2ccccc2)C(=O)N3CC(C)C)nn1 (some centres undefined)	0	.	.	.
Cc1ccccc1OCC(=O)N/N=C/c1cn(Cc2ccccc2)c2ccccc12	5	10	7	1
COC(=O)[C@]12C[C@H](CC(=O)N3CCCC3)C(=O)N(CCc3ccc(OC)c(OC)c3)C1=C[C@H](C1CCCC1)O[C@@H]2C	1	.	.	.
COC(=O)[C@H](CC(C)C)N(Cc1cn(CC2CCCCC2)nn1)S(=O)(=O)c1ccc(F)cc1Br	4	.	.	.
Cn1c(N)c(C(=O)COC(=O)c2cc(C(F)(F)F)nc3ccccc23)c(=O)n(C)c1=O	-1	.	.	.
O=C(c1ccc(S(=O)(=O)Nc2cccc(C(F)(F)F)c2)cc1)N1CCC1	3	-6	16*	-4
SMILES	rCAG binder	NadD block	NR3A LBD binder	FAS-TE inh
NS(=O)(=O)c1ccc(CCNC(=O)C2CCN(S(=O)(=O)c3ccc(Br)s3)CC2)cc1	3	-4	13*	-1
COc1cc(NC(=S)NCc2ccco2)cc(OC)c1OC	-1	-3	19*	-6
O=C(NN1C(=O)/C(=C/C=C/c2ccccc2)SC1=S)c1ccncc1	29	34*	-2	2
Cc1nc(-c2ccccn2)sc1C(=O)O	1	-3	-1	-6
COc1ccc(C2C(C(=O)N3CCN(c4ccccc4C)CC3)CC(=O)N2c2ccc(OC)cc2)cc1 (centres undefined)	2	.	.	.
CS(=O)(=O)c1ccc(C(=O)Nc2ccc(-c3nc4ccccc4[nH]3)cc2)cc1	9	1	32*	-3
O=C(O)COc1ccccc1/C=N/NC(=O)/C(=C\c1ccc2c(c1)OCO2)NC(=O)c1ccccc1	18	4	191*	2
COc1ccc(CN(CCN2CCOCC2)C(=O)c2ccccc2C)cc1OC	1	.	.	.
COc1cccc(/C=C2\SC(=O)NC2=O)c1OCc1ccc(C(=O)O)cc1	28	-1	15*	-7
C/C(=N/Nc1ccc([N+](=O)[O-])cc1)c1ccc(C)cc1C	14	-8	24*	48
Cc1ccc(NC(=O)CN2C(=O)N/C(=C/c3ccco3)C2=O)cc1	21	18	1	-5
COCCn1c(SCC(=O)Nc2cccc(OC)c2)nnc1-c1ccccc1	-3	-5	11*	-7
Cc1cc(C)nc(N2CCC(C(=O)N(C)CCc3ccccn3)CC2)n1	0	.	.	.
Cc1cc(O)c(-c2cc(C(=O)Nc3cccnc3)[nH]n2)cc1C	13	4	27*	-3
COc1cc(C(=O)O/N=C(\N)c2ccc([N+](=O)[O-])cc2)cc(OC)c1OC	-2	2	1	-1
COc1ccc(C(=O)O/N=C(\N)c2ccc(Cl)cc2)cc1	-2	-11	21*	4
